Hit rate of the full screen: of about 140,000 compounds, about 4,300 (3.1%) were called active. Another 21% or so got no clear call; they are omitted. For the sample, actives were picked, then their nearest neighbours and some compounds at random. Values without a mark were called inactive.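 Rule for the calls: active = readout at or below -70, meaning at least 70% loss of cells showing the perinucleolar compartment, a nuclear body marking cancer cells; inconclusive = readout between -30 and a set limit; inactive = the rest.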
experiment: High Content Assay for Compounds that inhibit the Assembly of the Perinucleolar Compartment; conditions: PC3M PTB-GFP, PNC prevalence imaging, 16 h; at 10 µM; hits give low values;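 note: plate controls were DMSO wells for no effect and camptothecin positive control wells for full effect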
Outline: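 Compounds are pinned in duplicate onto adhered PC3M cells stably expressing GFP-tagged PTB and incubated 16 h at 37 C. Cells are then fixed, nuclei stained with Hoechst, and PNC-positive cells counted.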

Row | SMILES | activity change (PNC), negative = inhibition
1 | Cc1cc(C)cc(NC(=S)NCc2ccc(F)cc2)c1 | 35.9%
2 | CCCCN(C)c1ccc([N+](=O)[O-])cc1 | 22.3%
3 | N#Cc1ccccc1Sc1ccccc1C(=O)OCC(=O)NC1CCCCC1 | 33.1%
4 | Cc1nc2c(c(=O)n1Cc1ccco1)c1nc3ccccc3nc1n2Cc1ccccc1 | 32.1%
5 | CC1(C)C(=O)Nc2ccccc2N1C(=O)COC(=O)Cn1cnc2ccccc2c1=O | -28.4%
6 | Cc1cc(=O)oc2cc(OCC3CC(c4ccccc4Cl)=NO3)ccc12 (stereo not given) | -89.5% (active)
7 | CCS(=O)(=O)N1Cc2ccccc2CC1C(=O)Nc1nc2ccc(F)cc2s1 (stereo not given) | 48.1%
8 | Cc1ccc(S(=O)(=O)N2CC(=O)Nc3ccccc32)cc1C | 5.54%
9 | CCCCOc1ccc(NC(=O)[C@@H]2CCCN2C(=O)C2CCN(S(=O)(=O)c3ccc(C)cc3)CC2)cc1 | 7.21%
10 | COc1ccc(C(=O)NC2(C(F)(F)F)NC(=O)N(CCCc3ccccc3)C2=O)c(OC)c1OC (stereo not given) | -8.14%
11 | Cc1cc(=O)[nH]c(SCc2cc(Cl)ccc2OC(F)F)n1 | 4.54%
12 | Cn1c(=O)n(C)c2cc(C(=O)Nc3ccc4c(c3)OCO4)ccc21 | -87% (active)
13 | COc1ccccc1NC(=O)C1=C(C)Nc2nc3ccccc3n2C1c1cccs1 (stereo not given) | -82.7% (active)
14 | O=C(COC(=O)/C=C/c1cccc(Cl)c1)NCCc1ccccc1 | -23.6%
15 | COc1ccccc1N1CCN(C(=O)c2ccc(S(=O)(=O)N3CCCCC3)cc2)CC1 | 48.1%
16 | COc1ccc(CCNC(=O)CCCCn2c(=O)[nH]c3ccccc3c2=O)cc1OC | -14.6%
17 | CN1CCN(C(=O)/C(=C\c2cccs2)NC(=O)c2cccs2)CC1 | 0.966%
18 | O=C(NCc1cccs1)C(=O)NCC1OCCCN1S(=O)(=O)c1ccc(F)cc1 (stereo not given) | 17.8%
19 | Cc1ccc(S/C(=N\S(=O)(=O)c2ccc(Cl)cc2)c2ccccc2)cc1 | -26.8%
20 | CC(=O)c1ccc(OCCN2CCOCC2)cc1 | 20.1%
21 | O=C(COC(=O)Cc1ccc(Br)cc1)Nc1c(F)c(F)c(F)c(F)c1F | 16.2%
22 | COC(=O)c1ccc(CSc2ccc3nnc(-c4ccccc4)n3n2)o1 | -97.8% (active)
23 | N/C(=N\OC(=O)N1c2ccccc2Sc2ccccc21)c1ccc(Br)cc1 | -113% (active)
24 | COc1ccc(Cc2nnc(N/N=C/c3ccccc3O)[nH]c2=O)cc1OC | -84.6% (active)

Row | SMILES | activity change (PNC), negative = inhibition
25 | Cc1nc2scc(-c3cccs3)c2c(=O)n1N | 38.3%
26 | O=C(N/N=C/c1ccc(Br)o1)c1cncc(Br)c1 | -10.5%
27 | CS(=O)(=O)c1sc2nc(-c3ccccc3)cc(-c3ccccc3)c2c1N | 18.6%
28 | C=CCOc1ccc(/C=N/n2cncn2)cc1OC | 5.24%
29 | COc1ccccc1Nc1ncnc2c1oc1ccccc12 | 52.9%
30 | CCOC(=O)c1cccnc1NC(=O)c1ccncc1 | -1.7%
31 | NS(=O)(=O)c1ccc(CCNC(=S)Nc2ccc(S(N)(=O)=O)cc2)cc1 | 74.6%
32 | OC(COCc1ccco1)CN1CCN(c2ccccc2)CC1 (stereo not given) | -85.3% (active)
33 | O=C(Nc1nc(-c2ccc3c(c2)OCO3)cs1)c1ccncc1 | -83.5% (active)
34 | CCCCC(=O)Nc1ccc(C(=O)NCCCn2ccnc2)cc1 | 40.1%
35 | CC(OC(=O)c1ccccc1N1C(=O)C2C3CCC(C3)C2C1=O)C(=O)c1ccccc1 (stereo not given) | -15.7%
36 | CS(=O)(=O)N(Cc1ccc(Cl)cc1)c1ccc(C(=O)NCCSCc2ccco2)cc1 | 22.9%
37 | CCCCc1cc2c(s1)CCCC/C2=N/O | 0.0645%
38 | Oc1ccc(Br)cc1C=Nc1ccc2[nH]ncc2c1 | 18.8%
39 | CC(=O)Nc1ccc(NC(=O)c2sc3nc4c(c(-c5ccc(C)cc5)c3c2N)CCC4)cc1 | 14%
40 | CCc1ccccc1NC(=O)CN(C)C(=O)COc1ccc(C)nc1[N+](=O)[O-] | -8.07%
41 | O=C1/C(=C\c2cccnc2)CN(Cc2ccccc2)C/C1=C\c1cccnc1 | -112% (active)
42 | CC(Sc1nc(-c2ccccc2)cc(C(F)(F)F)n1)C(=O)Nc1ccc2c(c1)OCO2 (stereo not given) | -18%
43 | CCCOc1ccc(Cn2ccnc2)cc1[N+](=O)[O-] | -21.9%
44 | CC(=O)Nc1ccc(/C(C)=N/NC(=O)CN(c2ccccc2Br)S(C)(=O)=O)cc1 | -2.45%
45 | O=C(NC1CCN(Cc2ccccc2)CC1)c1c(F)cccc1F | -1.56%
46 | COC(C(=O)Nc1ccc(C(C)=O)cc1)c1ccccc1 (stereo not given) | -124% (active)
47 | CCC1C=C(c2ccccc2)C=CN=C1N(CC)CC (stereo not given) | -9.28%
48 | COC(=O)Cc1ccc(OCC(=O)Nc2ccc(OC(F)(F)F)cc2)cc1 | -17.1%

Row | SMILES | activity change (PNC), negative = inhibition
49 | Cc1ccc(OCc2nnc(NC(=O)OCC(C)C)s2)cc1 | 26.9%
50 | O=C(COc1ccccc1)NCc1ccc2c(c1)OCO2 | 24%
51 | CN(C)/C(=N\OC(=O)c1ccccc1)c1nonc1N | 6.05%
52 | Cc1cc(C(=O)N/N=C/c2cc([N+](=O)[O-])cc(C)c2O)n[nH]1 | -128% (active)
53 | COc1ccccc1C(=O)Nn1c(-c2cccs2)nc2ccccc2c1=O | -26.6%
54 | O=C(OCC(O)C(O)COC(=O)c1ccccc1)c1ccccc1 (stereo not given) | -83.5% (active)
55 | CC(C)CNC(=S)NNC(=O)c1nn(C)cc1Cl | -100% (active)
56 | Cc1cc(C)c(C#N)c(SCC(=O)NN2CC(=O)N(c3ccccc3F)CC2=O)n1 | 43.3%
57 | Cc1nn(Cc2ccc(Cl)cc2)c(Cl)c1/C=N/NC(=O)c1cccnc1 | 35.8%
58 | O=c1cc(CN2CCN(S(=O)(=O)/C=C/c3ccccc3)CC2)c2ccc(O)cc2o1 | -11.6%
59 | O=C(Nc1cccc(F)c1)c1ccc(S(=O)(=O)N2CCCC2)cc1 | 8.69%
60 | CCOc1ccccc1Nc1nnc(SCc2ccc(C(=O)OC)o2)s1 | 30.2%
61 | COCCn1c(=S)[nH]c2cc(C(=O)NCCc3ccc(OC)c(OC)c3)ccc2c1=O | 26.1%
62 | CCN(CC)c1ccc(C2C3CCCCC3(O)CCN2CC(=O)Nc2ccccc2)cc1 (stereo not given) | -22.9%
63 | COc1ccc(C(=O)Nc2ccc(CN3CCOCC3)cc2)cc1 | -12.7%
64 | Cc1ccc(C(=O)c2c(NC(=O)c3ccncc3)sc3c2CCCC3)cc1 | -86.2% (active)
65 | COc1ccc(NC(C(=O)Nc2cccc(C(C)=O)c2)c2ccccc2)cc1 (stereo not given) | 18.3%
66 | CCC1=NN(C(=O)Cc2ccc([N+](=O)[O-])cc2)C(O)(c2ccc(Br)cc2)C1 (stereo not given) | 99.6%
67 | CCn1c(NC(=O)c2nn(C)cc2Br)nc2ccccc21 | -114% (active)
68 | O=C(O)CCC(=O)Nc1ccc(N2CCOCC2)cc1 | -23.8%
69 | CC(C)(C)c1ccc(/C=C/C(=O)Nc2ncccn2)cc1 | 15.2%
70 | CCC(CC)C(=O)N1CCN(c2cccc(C)c2C)CC1 | -15.3%
71 | Cc1nc(-c2ccc(NC(=O)c3cccs3)cc2)cs1 | 20.4%
72 | CCn1cc(CNC(=O)c2cc([N+](=O)[O-])c(C)c([N+](=O)[O-])c2)cn1 | 4.07%

Row | SMILES | activity change (PNC), negative = inhibition
73 | O=C(N/N=C/c1ccccn1)C12CC3CC(CC(C3)C1)C2 | -19.1%
74 | Cc1cccc(NC(=O)c2sc(-c3ccccc3)nc2-c2ccc([N+](=O)[O-])cc2)c1 | -100% (active)
75 | CCCOC(=O)c1ccc(N2C(=O)c3ccccc3C2=O)cc1 | -21.8%
76 | O=C(NNC(=S)NCc1ccccc1)c1ccc(OC(F)F)cc1 | -4.88%
77 | Cc1ccc(NC(=O)COC(=O)CCc2nc3ccccc3n2-c2ccccc2)c(C)c1 | 55.5%
78 | O=C(Cc1ccccc1)Nc1cccc(C(=O)N/N=C/c2ccco2)c1 | -20.1%
79 | CCc1ccc(C2C(C#N)=C(N)N(N(C)C)C3=C2C(=O)CCC3)s1 (stereo not given) | 36.4%
80 | CCC(NC(=O)c1ccccc1NC(=O)c1ccccc1)C(=O)NNC(=O)CSc1nc2ccccc2o1 (stereo not given) | -4.05%
81 | CCOC(=O)NN1C(=O)c2ccccc2NC1c1cccc(O)c1 (stereo not given) | -6.12%
82 | CC(=O)Nc1ccc(C(=O)OCC(=O)Nc2ccc([N+](=O)[O-])cc2C(F)(F)F)cc1 | -8.91%
83 | COC(=O)c1c(C)[nH]c(C(=O)/C=C/c2ccc(Cl)cc2)c1C | 0.424%
84 | CCc1ccc(NC(=O)C(C)OC(=O)/C=C/c2cccc([N+](=O)[O-])c2)cc1 (stereo not given) | 10.2%
85 | Cc1nn(-c2ccccc2)c(-n2cccc2)c1C(=O)O | 4.84%
86 | COC(=O)C1=C(C)N(c2ccc(Br)cc2)C(=O)/C1=C\c1ccco1 | -80.8% (active)
87 | CCN(CC)c1ccc(C(=O)N/N=C(\C)c2cccc(OC)c2)cc1 | 14.7%
88 | Cc1nn(Cc2ccc(F)cc2)c(C)c1NC(=O)c1noc2c1CCc1ccccc1-2 | -5.67%
89 | N#CCOc1ccc(C2=NO[C@@H]3[C@@H]4C[C@@H]([C@H]5C(=O)N(c6ccc7c(c6)OCO7)C(=O)[C@@H]45)[C@H]23)cc1 | -91.1% (active)
90 | CCN(CC)CCNC(=O)Cn1cnc2sc(C)c(S(=O)(=O)N3CCOCC3)c2c1=O | -100% (active)
91 | Cc1cc(F)ccc1S(=O)(=O)N1CCCOC1CNC(=O)C(=O)NCCC1=CCCCC1 (stereo not given) | 14.2%
92 | COc1ccc(NC(=O)CN(Cc2ccccc2)S(C)(=O)=O)cc1OC | -0.222%
93 | O=C(O)Cc1ccc(NC(=O)c2cccs2)cc1 | -2.77%
94 | O=C(CN1CCN(S(=O)(=O)c2ccc(F)cc2)CC1)Nc1ccccc1F | -12%
95 | Cc1cc2c(c(=O)n1Cc1ccco1)C(c1ccccc1)C(C#N)=C(N)O2 (stereo not given) | -6.34%
